# Results: PubChem BioAssay AID567 (The Scripps Research Institute Molecular Screening Center, 2006)
# About 370 (0.57%) of roughly 65,000 compounds were called active.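 How the source made its calls: active means activation above the screen-wide mean activation plus 3 SD (cut at about 19% in these data); inactive means the rest.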 Many of the other results were omitted from the sample, so actives are more common in it than they were.
# Target: 5-hydroxytryptamine receptor 1A (Homo sapiens) (UniProt P08908)
# Experiment: agonism at serotonin HTR1A receptor – cell-based, CHO, Ga15 NFAT-bla reporter, primary screen (AID 567);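 further: 0% = DMSO wells and 100% = 5-CT at EC100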
# Conditions: CHO 5-HT1a Ga15 NFAT-bla reporter, FRET ratio; at 10 µM; stronger effect = higher value
# Chain of 5-hydroxytryptamine receptor 1A (Homo sapiens) (P08908 whole entry, looked up): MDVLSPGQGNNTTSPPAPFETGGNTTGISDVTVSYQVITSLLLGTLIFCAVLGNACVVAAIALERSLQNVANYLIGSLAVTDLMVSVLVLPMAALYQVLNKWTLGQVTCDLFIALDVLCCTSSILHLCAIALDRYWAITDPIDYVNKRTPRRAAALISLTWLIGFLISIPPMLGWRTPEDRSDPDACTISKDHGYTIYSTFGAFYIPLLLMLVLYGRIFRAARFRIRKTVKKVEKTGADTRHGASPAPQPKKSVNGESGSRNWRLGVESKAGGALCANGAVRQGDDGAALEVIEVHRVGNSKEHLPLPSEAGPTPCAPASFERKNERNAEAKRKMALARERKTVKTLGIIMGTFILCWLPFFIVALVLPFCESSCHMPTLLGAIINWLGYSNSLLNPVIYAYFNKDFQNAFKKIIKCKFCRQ
row,Compound,activation
1,CCc1cccc2c(C#N)cn(CC(=O)N3CCOCC3)c12,60.2% (active)
2,O=C(O)C1CSC(c2cccnc2)N1 (stereo not given),-3.3% (inactive)
3,CCOC(=O)C1CN(C)CCC1=O (stereo not given),-3.2% (inactive)
4,COC(=O)C(c1ccccc1)N1CCCCCC1 (stereo not given),1.53% (inactive)
5,CC(=O)N(C1=NCCCS1)c1ccccc1F,-0.07% (inactive)
6,COC(=O)C(O)(c1ccc(NC(=O)c2ccco2)c(OC)c1)C(F)(F)F (stereo not given),-0.22% (inactive)
7,CN1CCN(Cc2ccccc2C(F)(F)F)CC1,-1.3% (inactive)
8,O=C(c1cc(-c2ccncc2)nc2ccccc12)N1CCC2(CC1)OCCO2,-2.03% (inactive)
9,CC1(C)C(c2ccccc2)=NC(c2cccnc2)=[N+]1[O-],49.7% (active)
10,Cc1cccc(-n2c(C)nc3cc(C(=O)N4CCC5(CC4)OCCO5)ccc32)c1,27.3% (active)
11,Fc1cccc(F)c1CN1CCN(Cc2c(F)cccc2F)CC1,-2.86% (inactive)
12,Cc1ccc(Cn2nnnc2CN2CCC(n3nnc4ccccc43)CC2)cc1,-1.46% (inactive)
13,CC(=O)N1CN2CN(C(C)=O)CC(C(=O)c3ccc(Br)cc3)(C2)C1,0.98% (inactive)
14,Cc1ccc2c(c1)C1CN(C)CCC1N2C(=O)Cn1nnc(-c2ccccc2F)n1 (stereo not given),1.76% (inactive)
15,O=C(c1cc2nc(-c3ccccc3)cc(-c3ccccc3)n2n1)N1CCC2(CC1)OCCO2,0.72% (inactive)
